Our source for the survival values is PubChem BioAssay AID463173 (ICCB-Longwood Screening Facility, Harvard Medical School, 2010).

Out of some 52,000 compounds screened, about 4,300 (8.3%) were called active. No stated cut-off is given here; in the data, active means survival mostly below about 52% (no sharp cut-off); inactive means mostly above about 56%. The entries come from a sample that favours actives as a whole.

The subject of this assay is DeltatarO mutant. Briefly: growth inhibition of S. aureus wild type versus tarO mutant, primary screen, teichoic acid synthesis inhibitors, RN4220, OD600 (AID 463173). To be noted: OD600, 18 h, active compounds read low, screened at 18.75 µg/mL (by protocol).
On to `Cc1cc(C)c(C#N)c(SCc2cccnc2)n1`, for which the survival is 53% (inactive).
As for `CCOc1ccc(C2C(C(=O)Nc3ccccc3)=C(C)Nc3nc(SCc4cc(C)ccc4C)nn32)cc1` (stereo unspecified), the survival is 123% (inactive).
Turning to `CCc1ccc(-c2[nH]c3c(c2-c2sc(C)c(C(=O)OC)c2O)c(=O)n(C)c(=O)n3C)cc1`, the survival is 51% (inactive).
In the case of `CC1CCN(S(=O)(=O)c2nnc(NC(=O)c3cccc(Br)c3)s2)CC1`, the survival is 31% (active).
Take `CN1C(=O)C(=C(C#N)C#N)c2cc(Br)ccc21`: the survival was 98% (inactive).
Turning to `COc1ccccc1Nc1c2c(nc3ccc(NC(=O)/C=C/c4cccc(OC)c4OC)cc13)CCCC2`, the survival is 74% (inactive).
Regarding `O=C(CSc1nc2c([nH]c3ccccc32)c(=O)n1-c1cccc(C(F)(F)F)c1)N1CCc2ccccc21`, the survival is 78% (inactive).
Regarding `O=C(Nc1ccccc1O)c1ccccn1`, the survival is 77% (inactive).
The value for `Cc1ccccc1NC(=O)C(=O)NCC(c1ccc2c(c1)OCO2)N1CCN(c2ccccc2)CC1` (stereo unspecified) was 73% (inactive); that for `CCOc1ccc(C2c3c(oc4ccc(C)cc4c3=O)C(=O)N2c2nc(C)c(C)s2)cc1OC` (stereo unspecified) was 170% (inactive); that for `Cc1ccc(OCCSc2nc3ccccc3n2CCC(=O)O)cc1C` was 47% (active).
In the case of `O=C(Nc1ccc2oc(-c3ccc(O)c(Br)c3)nc2c1)c1cc2ccccc2o1` it was 49% (inactive).
For `COc1ccccc1CNC(=O)Cn1c(=O)ccc2cc(S(=O)(=O)N3CCCC3)ccc21`, the survival was 69% (inactive).
Regarding `O=C(CSc1nc2c([nH]c3ccccc32)c(=O)n1-c1ccccc1F)Nc1cccc(C(F)(F)F)c1`, the survival is 74% (inactive).
In the case of `Cc1c(C(=O)N(Cc2ccccc2F)C2CCS(=O)(=O)C2)oc2ccccc12` (stereo unspecified), the survival was 84% (inactive).
`COc1ccc2cc(CNc3ccccc3)c(=O)n(CC(=O)Nc3ccc(C)cc3C)c2c1`: the survival is 0% (active).
Turning to `CCOc1cc(C(=O)OCc2cc(=O)n3nc(C4CC4)sc3n2)cc(OCC)c1OCC`, the survival was 79% (inactive).
`CCOc1ccc(-c2cc(C(=O)N3CCN(c4cc(Cl)ccc4C)CC3)c3ccccc3n2)cc1`: the survival is 58% (inactive).
The value for `CCOC(=O)c1ccc(NC(=O)Cc2coc3cc(C)cc(C)c23)cc1` was 60% (inactive); that for `CCS(=O)(=O)c1ncc(Cl)c(C(=O)N2CCN(c3ccc(OC)cc3)CC2)n1` was 68% (inactive); that for `COc1ccc(CNC(=O)CCNS(=O)(=O)c2ccc3c(c2)CCCC(=O)N3)cc1` was 119% (inactive).
In the case of `CC(C)(C)C1CCc2c(sc(NC(=O)c3cc4ccccc4c(=O)o3)c2C(N)=O)C1` (stereo unspecified) it was 44% (active); in that of `Cc1ccc2nc(-c3ccc(Cl)c(NC(=O)c4cccnc4)c3)oc2c1`, 126% (inactive).
`CC(C)CCNC(=O)CN1C(=O)CSc2ccc(S(=O)(=O)N3CCC(C)CC3)cc21`: the survival is 72% (inactive).
Consider `COc1ccc(C(C)=O)cc1CSc1nc(NCc2ccccc2)c2ccccc2n1`, for which the survival was 89% (inactive).
In the case of `Cc1ccc2nc(NS(=O)(=O)c3ccc(Cl)cc3)c(Nc3ccc(C(=O)O)cc3)nc2c1`, the survival is 109% (inactive).
The value for `CCc1ccc(OC(C)C(=O)N2CCC(c3nc4ccccc4o3)CC2)cc1` (stereo unspecified) was 85% (inactive); that for `CCOc1ccc(-c2oc3ccc(C)cc3c(=O)c2O)cc1` was 91% (inactive); that for `Cc1ccc(-n2nc3c(=O)n(C(C)C(=O)NCc4ccco4)nc(C)c3c2C)cc1` (stereo unspecified) was 47% (active).
Regarding `COc1cc(C2c3c(-c4ccccc4O)n[nH]c3C(=O)N2Cc2ccco2)ccc1OCC(C)C` (stereo unspecified), the survival is 7% (active).
Turning to `CCOC(=O)c1c(C)[nH]c(C)c1S(=O)(=O)N1CCC(C(=O)N2CCN(c3ccccc3)CC2)CC1`, the survival is 90% (inactive).
Turning to `CNS(=O)(=O)c1ccc(NC(=O)c2cnn3c(C(F)F)cc(-c4ccccc4)nc23)cc1`, the survival is 66% (inactive).
As for `Cc1ccccc1CNC(=O)c1ccc(Cn2c(SCc3ccccc3)nc3cccnc32)cc1`, the survival was 0% (active).
Take `C=CCn1c(C(=O)OCC)cc2oc(C)cc21`: the survival is 119% (inactive).
For the compound `O=C(CC(c1cccs1)N1Cc2ccccc2C1=O)Nc1ccc(F)c(Cl)c1` (stereo unspecified), the survival is 83% (inactive).
In the case of `CCC(=O)C1=C(c2cccc([N+](=O)[O-])c2)N(C(=O)CC)n2c(nnc2C2CCCCC2)S1`, the survival is 91% (inactive).
`CCC(c1nnnn1CCOC)N1CCN(c2cccc(C(F)(F)F)c2)CC1` (stereo unspecified): the survival is 107% (inactive).
In the case of `O=C(Cn1ncc2c3ccccc3n(Cc3cccc(Cl)c3)c2c1=O)NCc1cccs1` it was 99% (inactive); in that of `CCc1cccc(C)c1NC(=O)CN1CCCN(Cc2ccc(C)cc2)S1(=O)=O`, 8% (active).
In the case of `Cc1ccc(CNC(=O)C(=O)NCC(c2ccc3c(c2)OCO3)N2CCOCC2)cc1` (stereo unspecified), the survival is 64% (inactive).
`CCOC(=O)c1cc(-c2ccccc2)n(CCC(=O)Nc2ccc(Cl)c(C(F)(F)F)c2)c1C`: the survival was 102% (inactive).
Regarding `COc1ccc(-n2cnc3cc(C(=O)NC4CCCCCC4)ccc32)cc1`, the survival was 117% (inactive).
The value for `Cc1cc(C)cc(NC(=O)Cn2nnc(C(=O)NCc3ccccc3Cl)c2N)c1` was 72% (inactive).
In the case of `COc1ccc(Cl)cc1NC(=O)c1c(NCc2ccc(C)o2)sc2c1CCC(C)C2` (stereo unspecified), the survival is 81% (inactive).
Consider `O=C(CSc1c2c(nc3ccc(Cl)cc13)CCCC2)NCc1ccccc1Cl`, for which the survival was 119% (inactive).
For `COc1ccc(C2c3cc(OC)c(OC)cc3CC(=O)N2c2ccc(C)c(F)c2)cc1` (stereo unspecified), the survival is 79% (inactive).
The value for `Cc1ccc2oc(-c3ccc(C)c(NC(=O)/C=C/c4ccc(Cl)cc4)c3)nc2c1` was 90% (inactive); that for `CCOC(=O)c1c(NC(=O)CSc2nc(-c3ccc(OC)cc3)cc(C(F)(F)F)n2)sc(C)c1C` was 68% (inactive); that for `CCOc1ccccc1NC(=O)N1CCN(S(=O)(=O)c2ccc3c(ccn3C)c2)CC1` was 76% (inactive).
The value for `CCOC(=O)c1c(NC(=O)c2cc(Cl)ccc2Cl)sc2c1CCCC2` was 72% (inactive).
For the compound `COc1cc(-c2noc(-c3ccc(NCc4ccco4)c([N+](=O)[O-])c3)n2)cc(OC)c1OC`, the survival is 49% (active).
Take `CCc1ccccc1NC(=O)Cn1nnc(C(=O)NCc2cccc(OC)c2)c1N`: the survival was 70% (inactive).
Take `O=C(NCc1ccccc1Cl)NCc1noc2ccccc12`: the survival was 45% (inactive).
Turning to `Cc1cc(C)n(-c2nc3ccccc3nc2N2CCN(c3cccc(C)c3C)CC2)n1`, the survival was -6% (active).
For `Cc1ccc(CN2C(=O)C(=O)c3cc(Br)cc(C)c32)cc1`, the survival is 31% (active).
Turning to `COc1ccc(CNC(=O)CN(C)S(=O)(=O)c2ccc3[nH]c4c(c3c2)CCCC4)cc1`, the survival was 70% (inactive).
As for `CCn1cc(C(=O)NCc2ccccc2Cl)c(=O)c2cc(S(=O)(=O)N3CCOCC3)ccc21`, the survival was 75% (inactive).
In the case of `COc1ccc(CNC(=O)c2sc3nc[nH]c(=O)c3c2C)cc1`, the survival is 75% (inactive).
Turning to `Cc1ccc(-c2onc(C)c2C)cc1S(=O)(=O)N1c2ccccc2CC1C` (stereo unspecified), the survival was 79% (inactive).
Turning to `O=S(=O)(NCCc1nnc2ccc(SCc3ccc(C(F)(F)F)cc3)nn12)c1ccccc1`, the survival is 67% (inactive).
Consider `CN(Cc1ccco1)S(=O)(=O)c1nnc(NC(=O)c2cccc(Cl)c2)s1`, for which the survival is 5% (active).
As to `CCn1c(C(=O)NCc2ccccc2C)cc2oc3ccccc3c21`, the survival was 14% (active).
Regarding `Cc1nc(N2CCOCC2)c2c(C(=O)N3CCN(c4ccccc4)CC3)c(C)oc2n1`, the survival is 37% (active).
For the compound `CCOc1ccc(OCC)c(NC(=O)CN(c2ccc(C)cc2)S(=O)(=O)c2c(C)n[nH]c2C)c1`, the survival was 32% (active).
The value for `Cc1nnc(NC(=O)c2nc(SC(C)C)ncc2Cl)s1` was 72% (inactive); that for `Cc1cc(C)n(-c2nc3cc(Cl)ccc3nc2Nc2ccc(C)c(F)c2)n1` was 91% (inactive).
